In the supplement of paper PMC6555819:

Experiments:
Test in all cases: PBM binding z-score (relative to random genomic background probes); higher = stronger binding; sequences stand for … in GC…GCGATTGACAGCGTAGAATGAAGG
[1] = test system: RARb homodimer (NR concentration 270 nM)
Procedure, shortened: (§1)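 Antibodies against each partner of ligand-free nuclear receptor dimers (one per run) detected binding on custom Agilent 4×180K protein-binding microarrays after 1 h incubation. The double-stranded probes had 34-nt variable regions carrying direct-repeat seeds, single-nucleotide variants, half-site ablations and random human genomic background sequences. Binding z-scores, from regression-normalized fluorescence, use the random background probes as reference.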

[2] = test system: RARg:RXRa (NR concentration 270 nM, RXRa partner concentration 90 nM)
Procedure, shortened: as §1

[3] = test system: RARg homodimer (NR concentration 270 nM)
Procedure, shortened: as §1

[4] = test system: RXRa DBDmut IVT, anti-RXR (DBD mutation: RXRa K156A/R161A, NR concentration 90 nM)
Procedure, shortened: as §1

[5] = test system: RXRa homodimer (NR concentration 180 nM)
Procedure, shortened: as §1

[6] = test system: THRa:RXRa (NR concentration 90 nM, RXRa partner concentration 90 nM)
Procedure, shortened: as §1

[7] = test system: THRa homodimer (NR concentration 90 nM)
Procedure, shortened: as §1

[8] = test system: VDR homodimer (NR concentration 270 nM)
Procedure, shortened: as §1

Row | Sequence | PBM binding z-score [1] | PBM binding z-score [2] | PBM binding z-score [3] | PBM binding z-score [4] | PBM binding z-score [5] | PBM binding z-score [6] | PBM binding z-score [7] | PBM binding z-score [8]
1 | AGAACGAGGGCAATAAGTTGATAGCACGGGTGGC | 1.11 | 1.23 | 1.56 | 1.9 | 0.767 | 0.873 | -0.185 | 2.26
2 | TCTGCTAGGTCAACGAGGGTCAGCTAATCTGCTA | 4.57 | 5.29 | 6.13 | 1.47 | 3.94 | 4.76 | 1.14 | 0.552
3 | TAGCCTAGATCATTCAGGGGCCAGTATAGAAAGC | 0.182 | 0.658 | 0.249 | -0.277 | 0.341 | 0.0485 | -0.624 | -0.00416
4 | ATACCAAGGTGATCGTGAAGTCGTTGATACTAAC | 0.398 | 0.416 | 0.171 | 0.398 | 0.357 | 1.01 | 0.796 | 0.18
5 | CATATTAGTTGACCATAAGGGCAACCGAAGCTCG | 2.07 | 1.61 | 1.37 | 0.612 | 0.942 | 1.95 | 1.35 | 1.14
6 | CGTCAAAGTTCAACTAAGGTAACGAAAAGCACGC | 4.12 | 5.98 | 6.71 | 4.46 | 4.91 | 5.09 | 1.67 | 3.6
7 | GCGACTGGGGCATCAGCAAGTTACCATAACTTAA | -0.0103 | 0.142 | 0.0409 | -0.018 | 0.208 | -0.53 | -0.605 | -0.296
8 | CCAGACGGGTGAGAAGGTAACTCAGCCTCGATTA | -0.188 | 0.0516 | 0.0574 | -0.845 | 0.0255 | -0.158 | -0.508 | -0.29
9 | TGAATGAGGTTAAAGATCAGGGCACGTGGCGTCG | 1.91 | 2.84 | 1.59 | 0.869 | 3.95 | 3.35 | 1.32 | 1.03
10 | GGTACGAGGGCAAGTTGATAGCAGAGTTTGATGG | 1.72 | 1.74 | 2.47 | 2.31 | 0.941 | 1.39 | 0.219 | 2.1
11 | TCATATAGATAAAAGGTGAAAGTCGGTGTGGTAA | 1.53 | 1.23 | 0.872 | 2.07 | 2.41 | 1.24 | 0.0496 | 0.309
12 | CCGACCGGGGCAGAAAGGTTACCATACCATCCGG | 2.41 | 2.1 | 1.87 | -0.807 | 1.89 | 1.53 | -0.148 | 0.0914
13 | CCTCGGAGGACTACAGGAGGTCAGAGCTGCCAGA | 2.9 | 2.37 | 2.06 | -0.895 | 1.93 | 2.55 | 0.263 | 0.359
14 | GTACCATGGTGAATAGGTCGTTGATGAGTAGGCG | 0.603 | 0.323 | 0.274 | -0.264 | 0.592 | 0.133 | -0.299 | 0.21
15 | AGCACGAGGGCAATGAGTTGATAGCACGGGTGGC | 0.927 | 1.16 | 1.72 | 2.14 | 0.851 | 0.817 | -0.487 | 3.16
16 | CCCACTGGGCCAAGGTCATTGATCAGTCAAAGCA | 3.19 | 3.57 | 3.06 | 0.687 | 3.2 | 3.3 | 2.16 | 3.07
17 | AGAATGAGGTTATTAAGATCAGGGGATTGCGGTC | 0.919 | 1.03 | 0.573 | 1.97 | 1.49 | 2 | 0.811 | 1.35
18 | TCATATAGGTAAACAGGTTAAAGTCCGTAAGTTA | 1.19 | 1.04 | 0.666 | 1.85 | 1.62 | 1.26 | 0.613 | 1.01
19 | AGTAAAAGTTCAGGACGAGGTAACGTAAAGCACG | 2.91 | 4.29 | 4.25 | 2.76 | 2.3 | 3.78 | 2.01 | 1.89

Row | Sequence | PBM binding z-score [1] | PBM binding z-score [2] | PBM binding z-score [3] | PBM binding z-score [4] | PBM binding z-score [5] | PBM binding z-score [6] | PBM binding z-score [7] | PBM binding z-score [8]
20 | GATACAGGGTCAAGGCCACAGTACGCGTATTGAT | 3.85 | 5.44 | 5.11 | 2.15 | 5.9 | 3.69 | 1.85 | 1.84
21 | GCTGCTAGGTCAGATTGGTCAGCTAACGGGTACG | 2.58 | 2.22 | 3.18 | 0.569 | 1.11 | 1.73 | 0.354 | 0.117
22 | CTCGAAAGGTCGTGCTCAGGTGAGTATTCCAAAC | 3.11 | 5.04 | 3.61 | 2.25 | 4.55 | 4.04 | 1.31 | 0.806
23 | TCTGCTAGGTCAACGATTGTCAGCTAATCTGCTA | 3.06 | 3.75 | 4.64 | 1.16 | 2.41 | 2.77 | 0.845 | -0.274
24 | CCTACTGGGCCATTCAGAGGTCATTGACCATATG | 4.16 | 4.57 | 3.23 | 0.945 | 3.98 | 3.28 | 1.45 | 3.34
25 | TCTCGGAGGACACGTAAGGTCAGAGCTCGACATC | 4.02 | 3.53 | 3.84 | 1.11 | 2.47 | 4.72 | 4.18 | 1.25
26 | AGAATGAGGTTATACGTAGATCAGTGAAGAAAGT | 0.6 | 1.71 | 1.14 | 1.92 | 2.12 | 1.99 | 0.44 | 0.703
27 | GCATATAGGTAATACAAGGGGAAAGTCCGATTGT | -0.0469 | 0.247 | 0.368 | 0.734 | 0.3 | 1.94 | -0.473 | 0.0263
28 | ATCTCTAGGTAAGAATCAGTTCAGTGAAGAACGC | 0.542 | 0.529 | 0.6 | 0.634 | 0.2 | 0.888 | 0.68 | 1.52
29 | TCATATAGGTAATAGAGGTGAAAGTCGGCATCTA | 1.33 | 1.08 | 0.999 | 2.14 | 1.68 | 1.91 | 0.432 | 0.435
30 | TCTATTAGTTGATTAGGGCAGCCGAAACAGCGGA | 0.418 | 0.585 | 0.628 | 1.14 | 0.439 | 0.393 | 0.285 | 0.654
31 | ATCTCTAGGTAAAGATAGTTCAGTGAGTGCAAAT | 1.5 | 0.634 | 0.838 | 0.341 | 0.157 | 1.1 | 0.522 | 4.13
32 | CGAACTAGGTCATTGACAAGACAGTGAATAGTAA | 2.2 | 3.71 | 4.21 | 1.81 | 2.68 | 2.3 | 0.53 | 0.774
33 | CCTACTGGGACAAGGTCATTGATCAGTCAAAGCA | 3.22 | 4 | 3.34 | 1.7 | 3.71 | 3.47 | 2.27 | 3.29
34 | ATCTCTAGGTATCAAGTTCAGTGAAAGAGAGGAC | 1.89 | 1.07 | 1.17 | 1.34 | 0.64 | 1.03 | 0.846 | 2.79
35 | CCTAGCAGGCCAATCTGGGTCACTTAAGGCTTGA | 2.26 | 1.07 | 1.19 | -0.0983 | 0.84 | 3.93 | 0.596 | 0.132
36 | TCTAGCAGGCCAGAGGGTCACTCACGAGGTACGG | 2.69 | 2.68 | 2.14 | 0.0334 | 2.44 | 1.61 | 0.0798 | 0.852
37 | ACAGTCAGGTGATGAAGGTAACTCAGGCTATCAT | 0.23 | 0.23 | 0.365 | -0.243 | 0.405 | 1.19 | 0.0421 | -0.453
38 | CCTACTGGGCTAAAGGTCATTGATTCCAATGCTC | 4.22 | 4.96 | 4.27 | 1.17 | 5.21 | 3.15 | 0.533 | 2.18

Row | Sequence | PBM binding z-score [1] | PBM binding z-score [2] | PBM binding z-score [3] | PBM binding z-score [4] | PBM binding z-score [5] | PBM binding z-score [6] | PBM binding z-score [7] | PBM binding z-score [8]
39 | TAGCCTTGGTCATGGGCCAGTATACCACGCGAAC | 0.441 | 0.368 | 0.681 | -1.32 | 0.297 | -0.147 | -0.424 | -0.715
40 | AGAATGAGGTTACCTAAGATCAGGGAAACGCTTG | 0.84 | 2.05 | 1.65 | 0.932 | 2.66 | 3.93 | 1.05 | 0.305
41 | TCATATGGGTAATACAGGTGAAAGTCGGCATCTA | 0.197 | 0.414 | 0.489 | 0.75 | 0.794 | 0.846 | -0.109 | -0.42
42 | TCTCGGAGGACACGATGGTCAGAGCTTTCCAGAG | 0.682 | 0.274 | 1.24 | 0.266 | 0.00404 | 1.05 | 0.363 | -0.307
43 | AGAACGAGGGCACGCTGAGTTGGTAGCAGAGTAG | 1.01 | 1.69 | 2.37 | 1.55 | 1.19 | 1.56 | -0.105 | 0.953
44 | TAGCCTAGGTCATCCGGGCCAGTATAGTGTCGGC | 3.17 | 4.1 | 4.53 | 1.24 | 2.96 | 3.16 | 1.16 | 1.42
45 | CCTAGTTGGTCAGGAGGTTACACACCGGATATGA | 1.49 | 1.67 | 1.33 | 0.179 | 1.3 | 1.03 | 0.918 | 0.702
46 | ATCTCTAGGTAAAAATAGTTCAGTGAATGCAAAT | 1.13 | 1.01 | 0.9 | 0.16 | 0.292 | 0.72 | 0.138 | 0.549
47 | ACTATTAGTTGACTTGGGGCAACCGATACGACGC | 0.856 | 0.552 | 0.701 | 0.839 | 0.366 | 1.29 | 0.534 | 0.357
48 | TCTTGTAGATCAATAGAGGTTAAGTAAGTGCGCT | 1.37 | 0.902 | 0.6 | 0.824 | 1.49 | 3.1 | -0.295 | 0.563
49 | GCTGCTAGGTCAACTGATGGTCAGCAAAAGCTCG | 3.66 | 5.17 | 5.41 | 1.5 | 2.99 | 2.91 | 0.775 | 0.254
50 | GCTGGTAGGTCAGGTTGGTCAGCTAACGGGTACG | 2.87 | 2.48 | 3.76 | 0.0797 | 1.23 | 1.12 | 0.417 | 0.965
51 | AGAACGAGGGCAACGAGTTGATAGCACGGGTGGC | 0.919 | 1.41 | 1.74 | 1.76 | 0.952 | 0.99 | -0.357 | 2.5
52 | TCTTCTAGGTCAGTTGGTCAGCTAACGAGCTGCC | 3.05 | 3.26 | 4.08 | 1.65 | 1.62 | 2.19 | 1.58 | 0.514
53 | GCTAGTTGGTCAGTAAAAGGTCACACACCGGTCG | 5.15 | 5.32 | 4.87 | 0.715 | 5.2 | 3.52 | 2.08 | 1.99
54 | ACAGACAGGTCAGTGAAGGTAACTCAGCTGGACG | 2.48 | 3.33 | 4.21 | 0.616 | 2.23 | 3.86 | -0.151 | -0.256
55 | CCTAGTTGGTCAAGGTCACCCACGCTATAGGTAC | 4.38 | 4.42 | 4.75 | 1.81 | 4.47 | 4.22 | 4.66 | 4.05
56 | CAAACTAGGTCTAGGTCAAAGTCGGTTTGTGCCA | 2.76 | 2.15 | 2.3 | 0.796 | 1.83 | 2.9 | 1.64 | 1.1
